# According to the OligoGym collection:
# Molecular target: GGH
# Assay: pooled miR-30 sensor sort-seq; sequence = guide strand
# Settings: shRNA
# Also: reference of the scale not given here.
row,Sequence,sensor-assay potency score (higher = more potent)
1,TAAGACATTGAAAAACTTCTTT,-0.164
2,TTGAAAAACTTCTTTAACTTTT,-0.924
3,TTCTCTGTAAGATCCAGCCTTA,-0.166
4,ATACTGGATACTTATATCCTTC,-0.969
5,TTAATAAGCACTCTCCACTAAT,-1.04
6,TTTCTCTGTAAGATCCAGCCTT,-0.286
7,AAATTCTGGAACATTCTGCTGT,0.666
8,TTAGCATAATCTGAGCGTCTGA,-0.339
9,TTGACCTCCAGTGAAGTTCAGC,-0.539
10,TGAACTGATAAATCAATGCTTT,-0.538
11,TATTTCATAGTCTTTCTCTGTA,0.438
12,TTTAACTTTTCATTCATTGTAA,0.207

# Molecular target: GH2
# Assay: as above
# Settings: shRNA
row,Sequence,sensor-assay potency score (higher = more potent)
1,TTCTGCTGCGTTTTCACCCTGT,0.325
2,TTGAGCAGTGCGTCATCGTTGT,0.36
3,TAGACGTTGCTGTCCGAGGCGC,-0.468
4,AAGGTGTTGGAATAGACTCTGA,-0.802
5,TATGCCAGCTGGTACAGGCGAC,-1.2
6,TAGGTTAGATTTCTGCTGCGTT,0.0139
7,TAGACTCTGAGAAGCAGAGGGA,0.323
8,ATAGGTGTCATATGCCAGCTGG,-0.725
9,TTCTTCAAACTCCTGATAGGTG,-0.633
10,TAAACTCCTGATAGGTGTCATA,-1.52
